Rows were chosen to be rich in hits. Some 1.7% of all compounds tested hit in one or more screens of this group.
RN4220 kill: growth inhibition of S. aureus RN4220, primary screen, OD600; AID 1259311, 2017; inhibition, % (concentration not given with the values); actives 0.33% (n = 330,000); 16 h; in the data active = inhibition above about 85%;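 also: plate controls were untreated cells for no effect and reference antibiotic for full effect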
ugtP null kill: growth inhibition of ugtP-null S. aureus, primary screen, RN4220 ugtP deletion, OD600; AID 1259309, 2017; actives 0.54% (n = 330,000); growth inhibition, % (test concentration not listed); 16 h; in the data active = growth inhibition above about 68%;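 also: plate controls were untreated wells for no effect and antibiotic for full effect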
CCHF vOTU inh-1: CCHFV vOTU protease inhibitors, primary screen, biochemical, Pep-AMC substrate, fluorescence. Crimean-Congo hemorrhagic fever virus L polyprotein viral ovarian tumor (vOTU) protease …. inhibition, % at 11.5 µM. actives 0.55% (n = 370,000). AID 651958, 2012; also: 0% = vehicle wells with enzyme and 100% = no enzyme wells
Vc quorum ag: inducers of Vibrio cholerae quorum light production without autoinducers, primary screen, BH1578 luxS cqsA deficient, single point; actives 0.16% (n = 350,000); V. cholerae BH1578 lux reporter, luminescence, 6 h; activation, % at 18.7 µM; in the data active = activation mostly above about 9.7%, no sharp cut-off
PfHsp40 yeast: rescue of yeast from PfHsp40 toxicity, primary screen, S. cerevisiae, ATP luminescence; S. cerevisiae expressing PfHsp40, growth rescue; growth rescue, % at 12.5 µM; actives 0.68% (n = 340,000); in the data active = growth rescue above about 28%, passing the limit was not always enough;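 also: yeast W303a lacking pdr1 and pdr3 grown in galactose medium; growth measured after three days at 30 °C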
Mtb hypoxia inh: PubChem AID 1159583; fluorescence inhibition, % (concentration not given with the values); actives 0.1% (n = 300,000); M. tuberculosis hypoxia-regulated fluorescent reporter, fluorescence; in the data active = fluorescence inhibition mostly above about 23%, no sharp cut-off; inactive = mostly below about 17%
CCHF vOTU inh-2: CCHFV vOTU protease inhibitors, confirmation, biochemical, Pep-AMC substrate, fluorescence; actives 17% (n = 1,900); Recombinant CCHFV vOTU; inhibition, % at 11.5 µM; shares compounds with CCHF vOTU inh-1
Numbers without * were called inactive; i = inactive; nt = not tested or not shown. Rule as the data show it, unless noted: active = inhibition above about 30%; inactive = the rest.

SMILES	RN4220 kill	ugtP null kill	CCHF vOTU inh-1	Vc quorum ag	PfHsp40 yeast	Mtb hypoxia inh	CCHF vOTU inh-2
Cc1cccc(NS(=O)(=O)c2ccc3[nH]c(=O)cc(C(=O)OC(C)C(=O)Nc4ccc([N+](=O)[O-])cc4)c3c2)c1 (stereo not given)	-1.0	10.0	34.4*	i	2.3	0.9	-9.6
C#CCOCCOCCOCCNc1nc(N2CCOCC2)nc(N2CCN(C(=O)C(C(C)CC)n3cc(C(N)CC(C)C)nn3)CC2)n1 (stereo not given)	0.6	-7.2	nt	nt	nt	1.6	nt
O=C(O)c1cccc(Cn2c(Cl)c(/C=N/NC(=O)c3cc4ccccc4cc3O)sc2=O)c1	nt	nt	30.2*	i	-0.2	nt	23.4
CCCn1nnnc1NCc1cccc(OC)c1	1.7	7.5	-2.4	0.8	0.4	6.9	nt
COc1ccccc1C=NN=C(NN=Cc1ccccc1OC)NN=Cc1ccccc1OC	10.4	-2.9	69.0*	i	-0.5	8.3	2.0
COc1ccc(C=NNC(=O)c2cc(C)on2)c2ccccc12	-1.5	0.1	nt	nt	nt	nt	nt
COc1ccc(-n2nnnc2CNC(=O)C(=O)c2c[nH]c3ccccc23)cc1	0.7	-0.4	6.0	0.7	1.3	2.0	nt
O=c1[nH]nc(CNc2ccc(O)cc2)c2ccccc12	4.4	-0.2	53.1*	-4.8	0.6	2.3	-16.1
CC(C)(C)OC(=O)NCCCCC(C(=O)NCCCCCCCCCCC(=O)N1CCN(C(=O)OC(C)(C)C)CC1)n1cc(CCCC(=O)O)nn1 (stereo not given)	7.0	3.4	nt	nt	nt	1.8	nt
NC(=O)C1CCN(C2=C(NS(=O)(=O)c3ccc(Br)cc3)C(=O)c3ccccc3C2=O)CC1	8.9	-5.1	38.9*	0.0	-0.7	-7.7	-2.0
O=C(NN=Cc1ccc(Br)cc1)c1ccccc1-n1cccc1	6.6	-8.2	nt	nt	nt	1.0	nt
CC1(N2CCCCC2)CC2(O)C(=NO)CCCC2=[N+]1[O-] (stereo not given)	4.7	11.2	nt	nt	nt	nt	nt
COc1cccc(C=Nc2nc3ccccc3[nH]2)c1O	0.4	11.2	nt	nt	nt	5.4	nt
O=C(N/N=C1\C/C(=N\NC(=O)c2ccncc2)c2ccccc21)c1ccncc1	nt	nt	93.3*	-0.3	0.0	nt	82.9*
O=[N+]([O-])c1ccc(C=NNc2nc(N3CCCC3)nc(N3CCCC3)n2)o1	8.9	-5.6	nt	nt	nt	nt	nt
CCc1noc(C)c1C(=O)Nc1ccc(Cl)c(S(=O)(=O)N2CCCCC2)c1	1.9	3.0	32.0*	1.4	2.4	11.7	-9.4
O=C1CC(N2CCN(c3ccccn3)CC2)C(=O)N1c1ccc(F)cc1 (stereo not given)	1.2	-0.4	-13.0	i	1.3	-1.3	nt
COc1ccc(C=NNC(=O)C(=O)/C=C2\NC3(CCCC3)Cc3ccccc32)cc1	-3.6	-17.9	nt	nt	nt	3.0	nt
CCCc1ccc(Oc2cc(C)nc(N3CCOCC3)n2)cc1	4.1	39.6	2.9	-6.7	1.8	3.2	nt
CCCCc1c(-c2ccccc2F)ncn1CCc1ccccc1OC	nt	nt	36.5*	nt	nt	nt	7.5
O=C(OCC(=O)N1CCN(C(=O)c2ccco2)CC1)c1ccccc1OCc1ccccc1	1.7	5.8	2.6	i	0.7	-1.7	nt
O=C(Nc1nccs1)C(F)(F)C(F)(F)C(F)(F)C(=O)Nc1nccs1	10.2	8.8	112.8*	-0.4	-1.7	12.4	-0.4
Cc1ccc(N=Nc2c(C)[nH]n(C(N)=S)c2=O)cc1C	0.6	0.0	-0.9	-0.2	-0.8	-5.1	nt
CCOc1ccc(NC(=O)c2ccccc2NS(=O)(=O)c2ccc(F)cc2)c([N+](=O)[O-])c1	23.7	20.0	30.1*	-0.3	-0.4	-3.0	-4.3
CCCCCCNC(=O)OC12CN(C(=O)OC(C)C)N(C(=O)OC(C)C)CC1(O)CN(S(=O)(=O)c1ccc(C)cc1)C2 (stereo not given)	nt	nt	37.1*	-0.6	nt	nt	11.0
CN(C)c1ccc2cc(S(=O)(=O)O)cc(O)c2c1	-0.8	-9.8	38.2*	13.0	2.8	2.4	-93.1
CC(=NN=C(N)N)c1ccc(C)c(C)c1	2.2	-4.7	nt	nt	nt	2.9	nt
Cn1c(Cc2cccs2)nnc1SCC(=O)Nc1ccc2cn[nH]c2c1	nt	nt	31.4*	nt	nt	nt	4.5
